Measured potencies and affinities stand elsewhere. Activity calls are given as the source filed them.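 Rule for the calls: active = every repeat run showing a signal drop whose fitted half-maximal concentration is at most twice the top tested concentration; inconclusive = repeat runs disagree, or flat partial drop, or poor fit; inactive = the rest.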

The assay in a line: general mammalian cell viability loss – activator set, cherry-pick, cytotoxicity control for miR-122 modulator project, dose response (AID 720690). The note with it: HEK293T viability, CellTiter-Glo luminescence, 48 h; series mostly up to 26 µM.
As to `CN1C(=O)c2cc(NC(=O)c3ccc4c(c3)OCO4)ccc2OC[C@H]2O[C@@H](CC(=O)O)CC[C@@H]21`, the result was inactive.
With `Cc1nnc(NC(=O)CSc2nc(C(C)C)nc3sc(C)c(C)c23)s1` the entry was “inactive”; with `CN1C(=O)c2cc(NC(=O)Cc3ccccc3)ccc2OC[C@@H]2O[C@@H](CC(=O)NCc3ccc(Cl)cc3)CC[C@H]21`, “inactive”; with `COC(=O)C[C@H]1CC[C@H]2[C@H](COc3ccc(NC(=O)c4cccc(F)c4)cc3C(=O)N2C)O1`, “inactive”.
Consider `O=C(COc1ccccc1F)N1CCc2ccccc2C1`, for which the call was inactive.
Under `CSc1cccc(NS(=O)(=O)c2ccccc2)c1` stands “inactive”; under `CN(C)C(=O)c1ccc(-c2ccc([C@H]3[C@@H](CO)N4CCCCN(C(=O)C5CCCC5)C[C@@H]34)cc2)cc1`, “inactive”; under `COCCNC(=O)C[C@H]1CC[C@@H]2[C@H](COc3ccc(NC(=O)c4cnccn4)cc3C(=O)N2C)O1`, “inactive”.
For the compound `CNC(=O)C[C@H]1CC[C@@H]2[C@H](COc3ccc(NC(=O)Nc4cccc(F)c4)cc3C(=O)N2C)O1`, the compound was called inactive.
Under `CN1C(=O)c2cc(NC(=O)c3cccc(F)c3)ccc2OC[C@H]2O[C@H](CC(=O)NC3CCC3)CC[C@H]21` stands “inactive”.
With `C/C=C/c1ccc([C@H]2[C@@H](CO)N(Cc3ccccn3)[C@H]2CNC(=O)CC)cc1` the entry was “inactive”; with `C[C@@H]1CN([C@@H](C)CO)C(=O)c2cc(NC(=O)Nc3cccc4ccccc34)ccc2O[C@@H](C)CCCCO[C@H]1CN(C)CC1CCCCC1`, “inactive”; with `COCC(=O)Nc1ccc2c(c1)C(=O)N(C)[C@@H]1CC[C@@H](CC(=O)NCc3ccc(OC)cc3)O[C@H]1CO2`, “inactive”.
Consider `COc1ccc(NS(=O)(=O)c2ccc(NC(=O)C(C)(C(F)(F)F)C(F)(F)F)cc2)nn1`, for which the compound was called inactive.
Under `CCN(C[C@H]1N[C@H](CO)[C@H]1c1ccc(C2=CCCC2)cc1)C(=O)c1cccnc1` stands “inactive”.
Under `N#Cc1ccc(C(=O)Nc2ccc(N3CCN(C(=O)c4ccco4)CC3)cc2)c(F)c1` stands “inactive”; under `CC(=O)N1[C@H](CN(C)S(=O)(=O)c2ccccc2)[C@H](c2ccccc2)[C@@H]1CO`, “inactive”.
With `Cc1cc(C(C)(C)C)cc(S(=O)(=O)NCCc2ccncc2)c1C` the entry was “inactive”; with `N#Cc1c(N)nc2c(c1-c1cccs1)CCCC2`, “inactive”.
For the compound `CC(C)C(=O)Nc1ccc2c(c1)C(=O)N(C)[C@H]1CC[C@H](CC(=O)NCCc3ccccc3)O[C@H]1CO2`, the call was inactive.
In the case of `CNC(=O)C[C@H]1CC[C@@H]2[C@H](COc3ccc(NC(=O)c4cccc(OC)c4)cc3C(=O)N2C)O1`, the compound was classed as inactive.
Under `Cc1cc(C)cc(Oc2ccc(NC(=O)C3CC=CCC3C(=O)O)cc2)c1` (centres undefined) stands “inactive”.
Under `CC(C)Oc1ccc(C(CCN)C2CCCCC2)cc1` (centres undefined) stands “inactive”.
With `COc1cccc(COc2cc3ccccc3nc2C)c1` the entry was “inactive”.
Turning to `COC(=O)C[C@H]1CC[C@@H]2[C@@H](COc3ccc(NC(=O)Nc4cccc(F)c4)cc3C(=O)N2C)O1`, the call was inactive.
Under `CC(=O)Nc1ccc2c(c1)C(=O)N(C)[C@@H]1CC[C@@H](CC(=O)NCc3ccc(Cl)cc3)O[C@H]1CO2` stands “inactive”.
Under `CCC(=O)N1[C@H](CN(C)C(C)=O)[C@H](c2ccc(-c3cccnc3)cc2)[C@@H]1CO` stands “inactive”; under `CCN(C[C@H]1[C@H](c2ccccc2)[C@H](CO)N1C(=O)COC)S(C)(=O)=O`, “inactive”; under `CN(C)c1ncnc2c1ncn2C1OC(CO)C(O)C1O` (centres undefined), “inactive”.
With `CCCC(=O)Nc1ccc2c(c1)C(=O)N(C)[C@@H]1CC[C@H](CC(=O)NCC(F)(F)F)O[C@H]1CO2` the entry was “inactive”.
For the compound `CCC(=O)N(C)C[C@@H]1[C@H](c2ccc(-c3ccccc3F)cc2)[C@H](CO)N1C(C)=O`, the compound was classed as inactive.
On to `CCNC(=O)Nc1ccc2c(c1)C(=O)N(C)[C@H]1CC[C@H](CC(=O)Nc3ccccc3F)O[C@@H]1CO2`, for which the call was inactive.
Under `O=C(COc1cccc2ccccc12)Nc1nc2ccccc2[nH]1` stands “inactive”; under `CO[C@H]1CN(C)C(=O)c2cc(NC(C)=O)ccc2OC[C@@H](C)N(C(=O)c2ccccn2)C[C@H]1C`, “inactive”; under `CNC(=O)C[C@H]1CC[C@H]2[C@@H](COc3ccc(NC(=O)c4cccc(OC)c4)cc3C(=O)N2C)O1`, “inactive”.
With `C/C=C/c1ccc([C@@H]2[C@H](CO)N[C@H]2CN(CC)C(=O)CN2CCOCC2)cc1` the entry was “inactive”; with `CN(Cc1ccccc1)C(=O)COC(=O)c1ccccc1Nc1ccccc1`, “inactive”.
With `C/C=C/c1ccc([C@@H]2[C@@H](CO)N(Cc3ccccn3)[C@H]2CNC(=O)CC)cc1` the entry was “inactive”; with `CN(C[C@H]1N[C@@H](CO)[C@H]1c1ccc(-c2cccc(F)c2)cc1)C(=O)C1CCC1`, “inactive”.

Values taken from PubChem BioAssay AID720690 (Broad Institute, 2013).
